PubChem BioAssay AID1159580 (chemical genetic matrix, 2015)
Values joined by “and” are separate entries in the source; they are usually repeats but may differ in a detail not shown here. Equal values may be shown once. In all, about 5,500 compounds went through this assay and about 2,000 (36%) were called active. Inconclusive results (about 18%) are left out. Cut-off read from the data, not from the text of the source: active = normalized growth mostly below about 0.91 (no sharp cut-off); inconclusive = no clear call, values can overlap the other calls; inactive = mostly above about 0.92. Some of the results follow.

Assay: chemical genetic growth profiling, strain panel (AID 1159580);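 note: tested at 20 µM; growth read once vehicle control cultures reached saturation at 30 °C; 1 = growth at the plate median or of vehicle wells; lower values mean less growth of the strain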
Conditions: S. cerevisiae deletion strains, growth OD

Measured: normalized growth

COc1ccc2c(c1OC)C(=O)O[C@@H]2[C@H]1c2cc3c(cc2CCN1C)OCO3
inactive: locus YAL013W, strain DEP1, active compounds read low 1.03 | locus YAL021C, strain ccr4, active compounds read low 1.01 | locus YAL026C, strain drs2, active compounds read low 0.993 | locus YAL030W, strain snc1, active compounds read low 0.991 | locus YBL061C, strain skt5, active compounds read low 0.992 | locus YBR009C, strain hhf1, active compounds read low 0.984 | locus YBR021W, strain FUR4, active compounds read low 1.04 | locus YBR023C, strain chs3, active compounds read low 0.987 | locus YBR171W, strain sec66, active compounds read low 1 | locus YBR229C, strain ROT2, active compounds read low 1.01 | locus YBR231C, strain swc5, active compounds read low 0.989 | locus YBR279W, strain paf1, active compounds read low 0.992 | locus YCL011C, strain gbp2, active compounds read low 0.996 | locus YCL016C, strain dcc1, active compounds read low 0.974 | locus YCL029C, strain bik1, active compounds read low 1.02 | locus YCL061C, strain MRC1, active compounds read low 0.995 | locus YCL069W, strain vba3, active compounds read low 1 | locus YCR088W, strain abp1, active compounds read low 0.997 | locus YDL005C, strain med2, active compounds read low 0.997 | locus YDL035C, strain GPR1, active compounds read low 1.03 | locus YDL040C, strain nat1, active compounds read low 0.991 | locus YDL074C, strain BRE1, active compounds read low 1.03 | locus YDL101C, strain DUN1, active compounds read low 1.01 | locus YDL134C, strain PPH21, active compounds read low 1.01 | locus YDL185W, strain tfp1, active compounds read low 1.03 | locus YDL192W, strain arf1, active compounds read low 1.02 | locus YDR001C, strain nth1, active compounds read low 1 | locus YDR069C, strain doa4, active compounds read low 0.981 | locus YDR101C, strain arx1, active compounds read low 1.01 | locus YDR137W, strain rgp1, active compounds read low 0.969 | locus YDR150W, strain NUM1, active compounds read low 1.02 | locus YDR159W, strain sac3, active compounds read low 0.991 | locus YDR162C, strain NBP2, active compounds read low 1.02 | locus YDR195W, strain ref2 0.985 | locus YDR297W, strain sur2, active compounds read low 0.985 | locus YDR318W, strain mcm21, active compounds read low 1.03 | locus YDR334W, strain swr1, active compounds read low 0.998 | locus YDR335W, strain msn5, active compounds read low 0.989 | locus YDR388W, active compounds read low 1.02 | locus YDR392W, strain spt3, active compounds read low 0.929 | locus YDR502C, strain sam2, active compounds read low 1.01 | locus YEL003W, strain gim4, active compounds read low 1.01 | locus YEL037C, strain rad23, active compounds read low 1 | locus YEL061C, strain CIN8 (second series), active compounds read low 1.01 | locus YEL061C, strain CIN8, active compounds read low 1.01 | locus YER015W, strain faa2, active compounds read low 0.974 | locus YER016W, strain bim1, active compounds read low 0.991 | locus YER110C, active compounds read low 1.03 | locus YER111C, strain swi4, active compounds read low 1.01 | locus YER155C, strain BEM2 (second series), active compounds read low 0.995 | locus YER155C, strain BEM2, active compounds read low 1.02 | locus YER167W, strain BCK2, active compounds read low 1.04 | locus YFR010W, strain ubp6, active compounds read low 1.01 | locus YGL078C, strain dbp3, active compounds read low 1.03 | locus YGL086W, strain mad1, active compounds read low 1.03 | locus YGL167C, strain pmr1, active compounds read low 0.984 | locus YGL173C, strain kem1, active compounds read low 0.993 | locus YGL227W, strain vid30, active compounds read low 0.994 | locus YGL240W, strain doc1, active compounds read low 0.958 | locus YGL248W, strain PDE1, active compounds read low 1.02 | locus YGL253W, strain hxk2, active compounds read low 0.999 | locus YGR078C, strain PAC10, active compounds read low 1.01 | locus YGR135W, strain pre9, active compounds read low 1.01 | locus YGR229C, strain SMI1, active compounds read low 1.03 | locus YGR252W, strain gcn5, active compounds read low 1.06 | locus YHR013C, strain ard1, active compounds read low 0.965 | locus YHR027C, strain rpn1, active compounds read low 1.01 | locus YHR030C, strain SLT2, active compounds read low 1.02 | locus YHR079C, strain IRE1 (second series), active compounds read low 1.02 | locus YHR079C, strain IRE1, active compounds read low 0.995 | locus YHR094C, strain hxt1, active compounds read low 1.02 | locus YHR129C, strain ARP1, active compounds read low 1.02 | locus YHR142W, strain chs7, active compounds read low 1.01 | locus YHR200W, strain rpn10, active compounds read low 1.01 | locus YIL066C, strain RNR3, active compounds read low 1.02 | locus YIL073C, strain SPO22, active compounds read low 1.11 | locus YIL125W, strain kgd1, active compounds read low 1.02 | locus YIR030C, strain dcg1, active compounds read low 1.01 | locus YJL092W, strain hpr5, active compounds read low 0.999 | locus YJL095W, strain BCK1 (second series), active compounds read low 0.996 | locus YJL095W, strain BCK1, active compounds read low 1.01 and 1 | locus YJL115W, strain asf1, active compounds read low 0.997 | locus YJL129C, strain trk1, active compounds read low 1.02 | locus YJL134W, strain LCB3, active compounds read low 1.01 | locus YJL154C, strain vps35, active compounds read low 0.999 | locus YJL164C, strain tpk1, active compounds read low 0.984 | locus YJL166W, strain qcr8, active compounds read low 0.975 | locus YJL168C, strain set2, active compounds read low 1.01 | locus YJL187C, strain SWE1 (second series), active compounds read low 1.02 | locus YJL187C, strain SWE1, active compounds read low 0.988 | locus YJR043C, strain POL32, active compounds read low 1.06 | locus YJR066W, strain TOR1, active compounds read low 0.975
